In the OligoGym collection:
Also: reference of the scale not given here.

What follows are sequences tested against ZBTB24 (assay: pooled miR-30 sensor sort-seq; sequence = guide strand). Conditions: shRNA.
TTGGTGGTCAGAGCCTTGCTGC showed a sensor-assay potency score (higher = more potent) of -1.29.
For TTAAGAACTGAGCAGTAGCCAG, the sensor-assay potency score (higher = more potent) was -1.12.
In the case of TTGAGAAGTATTCACTACTGGC, the sensor-assay potency score (higher = more potent) is reported as 0.328.
With TTTAGCTGTCTGTTCTGGCTGA the sensor-assay potency score (higher = more potent) was 0.857.
With TTGGAAGTCTGTGTAAGCCTTT the sensor-assay potency score (higher = more potent) was -0.108.

What follows are sequences tested against ZBTB39 in the same assay as above. Conditions: shRNA.
With TAAGCAGACACCAACATCCCTG the sensor-assay potency score (higher = more potent) was -0.047.
For TAGAACTTTCTTGCACACCTGG, the sensor-assay potency score (higher = more potent) was -0.103.
TTAGACATCTACTATTTGGGGA gave a sensor-assay potency score (higher = more potent) of 0.801.
TTCAACACTAGCAAAAACCTGT was tested, and the sensor-assay potency score (higher = more potent) was -0.0406.
AAGTCCACCACATAGGTCCTGG gave a sensor-assay potency score (higher = more potent) of -0.52.
For TAGTGTTTCAAGCAAAACCATT, the sensor-assay potency score (higher = more potent) was -1.46.
TTAAACACAACACAGAACAGAA gave a sensor-assay potency score (higher = more potent) of -0.952.
TATTATGCTAGAGACAATCTGG gave a sensor-assay potency score (higher = more potent) of 0.145.
TTGCTTGTGAAACAGCCCGGGG was tested, and the sensor-assay potency score (higher = more potent) was -1.25.
For TTAAGTACACAGACCACCCAGC, the sensor-assay potency score (higher = more potent) was -0.108.
Sequence TTAGTTTCACACATGTCGCAGG has a sensor-assay potency score (higher = more potent) of -0.128.
With TAAAGAAACATCAAAATCGAGT the sensor-assay potency score (higher = more potent) was -0.558.

Each sequence was assayed against ZBTB5 in the same assay as above. Conditions: shRNA.
TACAATGACACAATCACAGAGC was tested, and the sensor-assay potency score (higher = more potent) was 0.0287.
TTAAGTAATGTTTACATGCCTT showed a sensor-assay potency score (higher = more potent) of -0.579.
Work on TACTTGATTACTTCTATGCTAT yielded a sensor-assay potency score (higher = more potent) of 0.0849.
Work on TTTGGTTAATCTGTCGTCGAAA yielded a sensor-assay potency score (higher = more potent) of -0.689.
With TAATCTGTCGTCGAAAACGGTA the sensor-assay potency score (higher = more potent) was -0.933.
TTGATAGAACTTTATGATCTGT gave a sensor-assay potency score (higher = more potent) of 0.242.
In the case of TTAATCTCACAAGACACTGGTC, the sensor-assay potency score (higher = more potent) is reported as -0.0713.
TAGGTTATTTGTGACTTCCAAA showed a sensor-assay potency score (higher = more potent) of -1.29.
TGCACTTTGACAGAACATCTGC was tested, and the sensor-assay potency score (higher = more potent) was -0.0496.
Sequence TTACAAACTACTTTCTGACTGC has a sensor-assay potency score (higher = more potent) of 0.686.
Work on TTTTGCATCACTATACAGGGAT yielded a sensor-assay potency score (higher = more potent) of 0.397.
Sequence ATCAAAACTAGTCTCAACCTGA has a sensor-assay potency score (higher = more potent) of 0.322.

These sequences were tested against ZBTB8A in the same assay as above. Conditions: shRNA.
Sequence TTCTACAATCTCCACATAGGAT has a sensor-assay potency score (higher = more potent) of -0.772.
In the case of TTTCTTTCTCACTAATGTCTAA, the sensor-assay potency score (higher = more potent) is reported as -0.493.
TTGACTTATAATGAGTAACTTC was tested, and the sensor-assay potency score (higher = more potent) was -0.468.
For TCACAAAATACATCTTGCCTGC, the sensor-assay potency score (higher = more potent) was -0.43.
Work on TAAAAGTCTTACATACACTTAT yielded a sensor-assay potency score (higher = more potent) of -0.256.
TAGCGAATAATACATTTCGATG gave a sensor-assay potency score (higher = more potent) of -1.75.
TTCAGCATCAATCTGTGCTTGT showed a sensor-assay potency score (higher = more potent) of 0.622.
For TACACTTATGACATCAGTCATC, the sensor-assay potency score (higher = more potent) was -0.715.
Sequence TTGTTGAGTATTCTTCTGGGAG has a sensor-assay potency score (higher = more potent) of -0.386.
In the case of TAAATCTTTTTCCACAAGCTTG, the sensor-assay potency score (higher = more potent) is reported as -1.26.
Work on TAAAGTAGCCGCTACTAGCGAA yielded a sensor-assay potency score (higher = more potent) of -0.929.
